Hit rate of the full screen: of about 5,500 compounds, about 2,000 (36%) were called active. Roughly 18% stayed inconclusive and do not appear here. Cut-off read from the data, not from the text of the source: active = normalized growth mostly below about 0.91 (no sharp cut-off); inconclusive = no clear call, values can overlap the other calls; inactive = mostly above about 0.92. This is one part of the list.
Experiment: chemical genetic growth profiling, strain panel (AID 1159580);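 note: tested at 20 µM; growth read once vehicle control cultures reached saturation at 30 °C; 1 = growth at the plate median or of vehicle wells; lower values mean less growth of the strain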
Conditions: growth OD

Measured: normalized growth

COc1cc([C@@H]2c3cc4c(cc3[C@H](O)[C@H]3COC(=O)[C@@H]23)OCO4)cc(OC)c1OC
inactive: S. cerevisiae deletion strains, locus YKL009W, strain mrt4, stronger effect = lower value 1 | S. cerevisiae deletion strains, locus YKL068W, stronger effect = lower value 0.977 | S. cerevisiae deletion strains, locus YKL085W, strain MDH1 (second series), stronger effect = lower value 1 | S. cerevisiae deletion strains, locus YKL085W, strain MDH1, stronger effect = lower value 1 | S. cerevisiae deletion strains, locus YKL160W, strain elf1, stronger effect = lower value 1.02 | S. cerevisiae deletion strains, locus YKR001C, strain vps1, stronger effect = lower value 0.978 | S. cerevisiae deletion strains, locus YKR026C, strain gcn3, stronger effect = lower value 1.02 | S. cerevisiae deletion strains, locus YKR091W, strain srl3, stronger effect = lower value 1.02 | S. cerevisiae deletion strains, locus YLL001W, strain dnm1, stronger effect = lower value 1.01 | S. cerevisiae deletion strains, locus YLL026W, stronger effect = lower value 1.01 | S. cerevisiae deletion strains, locus YLL041C, strain sdh2, stronger effect = lower value 1.02 | S. cerevisiae deletion strains, locus YLR027C, strain aat2, stronger effect = lower value 1.03 | S. cerevisiae deletion strains, locus YLR039C, strain RIC1, stronger effect = lower value 0.996 | S. cerevisiae deletion strains, locus YLR058C, strain SHM2, stronger effect = lower value 1.01 | S. cerevisiae deletion strains, locus YLR102C, strain apc9, stronger effect = lower value 0.984 | S. cerevisiae deletion strains, locus YLR113W, strain HOG1, stronger effect = lower value 0.997 | S. cerevisiae deletion strains, locus YLR221C, strain rsa3, stronger effect = lower value 0.999 | S. cerevisiae deletion strains, locus YLR258W, strain gsy2, stronger effect = lower value 1.02 | S. cerevisiae deletion strains, locus YLR262C, strain YPT6 (second series), stronger effect = lower value 1.04 | S. cerevisiae deletion strains, locus YLR262C, strain YPT6, stronger effect = lower value 0.991 | S. cerevisiae deletion strains, locus YLR268W, strain sec22, stronger effect = lower value 0.971 | S. cerevisiae deletion strains, locus YLR320W, strain mms22, stronger effect = lower value 1.01 | S. cerevisiae deletion strains, locus YLR330W, strain CHS5, stronger effect = lower value 0.998 | S. cerevisiae deletion strains, locus YLR342W, strain FKS1 (second series), stronger effect = lower value 1.02 | S. cerevisiae deletion strains, locus YLR342W, strain FKS1, stronger effect = lower value 1.02 | S. cerevisiae deletion strains, locus YLR357W, strain rsc2, stronger effect = lower value 1.02 | S. cerevisiae deletion strains, locus YLR370C, strain arc18, stronger effect = lower value 1.03 | S. cerevisiae deletion strains, locus YLR371W, strain rom2, stronger effect = lower value 0.972 | S. cerevisiae deletion strains, locus YLR384C, strain iki3, stronger effect = lower value 1.02 | S. cerevisiae deletion strains, locus YLR418C, strain cdc73, stronger effect = lower value 1.05 | S. cerevisiae deletion strains, locus YML016C, strain PPZ1, stronger effect = lower value 0.997 | S. cerevisiae deletion strains, locus YML032C, strain rad52, stronger effect = lower value 1.02 | S. cerevisiae deletion strains, locus YML120C, strain ndi1, stronger effect = lower value 1.01 | S. cerevisiae deletion strains, locus YML124C, strain tub3, stronger effect = lower value 0.993 | S. cerevisiae deletion strains, locus YMR058W, strain fet3, stronger effect = lower value 1.02 | S. cerevisiae deletion strains, locus YMR078C, strain ctf18, stronger effect = lower value 0.991 | S. cerevisiae deletion strains, locus YMR125W, strain sto1, stronger effect = lower value 1.02 | S. cerevisiae deletion strains, locus YMR129W, stronger effect = lower value 1.02 | S. cerevisiae deletion strains, locus YMR205C, strain PFK2, stronger effect = lower value 1.02 | S. cerevisiae deletion strains, locus YMR223W, strain ubp8, stronger effect = lower value 1.01 | S. cerevisiae deletion strains, locus YMR231W, strain pep5, stronger effect = lower value 1.03 | S. cerevisiae deletion strains, locus YMR263W, strain SAP30, stronger effect = lower value 1.01 | S. cerevisiae deletion strains, locus YMR307W, strain GAS1, stronger effect = lower value 1.05 | S. cerevisiae deletion strains, locus YNL067W, strain RPL9B, stronger effect = lower value 1.01 | S. cerevisiae deletion strains, locus YNL071W, strain lat1, stronger effect = lower value 1.02 | S. cerevisiae deletion strains, locus YNL153C, strain GIM3, stronger effect = lower value 1.03 | S. cerevisiae deletion strains, locus YNL183C, strain NPR1, stronger effect = lower value 0.904 | S. cerevisiae deletion strains, locus YNL209W, strain ssb2, stronger effect = lower value 1.01 | S. cerevisiae deletion strains, locus YNL233W, strain BNI4, stronger effect = lower value 1.01 | S. cerevisiae deletion strains, locus YNL248C, strain rpa49, stronger effect = lower value 1.01 | S. cerevisiae deletion strains, locus YNL250W, strain rad50, stronger effect = lower value 0.95 | S. cerevisiae deletion strains, locus YNL271C, strain bni1, stronger effect = lower value 0.993 | S. cerevisiae deletion strains, locus YNL298W, strain CLA4, stronger effect = lower value 0.997 | S. cerevisiae deletion strains, locus YNL307C, strain MCK1, stronger effect = lower value 0.992 | S. cerevisiae deletion strains, locus YNL322C, strain KRE1 (second series), stronger effect = lower value 1.01 | S. cerevisiae deletion strains, locus YNL322C, strain KRE1, stronger effect = lower value 1 | S. cerevisiae deletion strains, locus YNR049C, strain mso1, stronger effect = lower value 1.02 | S. cerevisiae deletion strains, locus YNR052C, strain pop2, stronger effect = lower value 1.01 | S. cerevisiae deletion strains, locus YOL012C, strain htz1 0.992 | S. cerevisiae deletion strains, locus YOL147C, strain pex11, stronger effect = lower value 0.993 | S. cerevisiae deletion strains, locus YOR001W, strain rrp6, stronger effect = lower value 1.04 | S. cerevisiae deletion strains, locus YOR061W, strain CKA2, stronger effect = lower value 1 | S. cerevisiae deletion strains, locus YOR069W, strain VPS5, stronger effect = lower value 0.991 | S. cerevisiae deletion strains, locus YOR070C, strain gyp1, stronger effect = lower value 1.02 | S. cerevisiae deletion strains, locus YOR080W, strain dia2, stronger effect = lower value 1.03 | S. cerevisiae deletion strains, locus YOR083W, strain WHI5, stronger effect = lower value 1.02 | S. cerevisiae deletion strains, locus YOR106W, strain vam3, stronger effect = lower value 1.04 | S. cerevisiae deletion strains, locus YOR136W, strain idh2, stronger effect = lower value 0.98 | S. cerevisiae deletion strains, locus YOR144C, strain elg1, stronger effect = lower value 1 | S. cerevisiae deletion strains, locus YOR184W, strain ser1, stronger effect = lower value 0.999 | S. cerevisiae deletion strains, locus YOR231W, strain MKK1, stronger effect = lower value 0.996 | S. cerevisiae deletion strains, locus YOR265W, strain rbl2, stronger effect = lower value 1.02 | S. cerevisiae deletion strains, locus YOR270C, strain vph1, stronger effect = lower value 1.03 | S. cerevisiae deletion strains, locus YOR290C, strain snf2, stronger effect = lower value 1.01 | S. cerevisiae deletion strains, locus YOR316C, strain cot1, stronger effect = lower value 0.995 | S. cerevisiae deletion strains, locus YPL051W, strain arl3, stronger effect = lower value 1.02 | S. cerevisiae deletion strains, locus YPL055C, strain LGE1, stronger effect = lower value 1.02 | S. cerevisiae deletion strains, locus YPL078C, strain atp4, stronger effect = lower value 1.02 | S. cerevisiae deletion strains, locus YPL106C, strain sse1, stronger effect = lower value 1 | S. cerevisiae deletion strains, locus YPL240C, strain hsp82, stronger effect = lower value 1.02 | S. cerevisiae deletion strains, locus YPL241C, strain CIN2, stronger effect = lower value 1 | S. cerevisiae deletion strains, locus YPL256C, strain CLN2, stronger effect = lower value 0.967 | S. cerevisiae deletion strains, locus YPR119W, strain clb2, stronger effect = lower value 0.986 | S. cerevisiae deletion strains, locus YPR141C, strain kar3, stronger effect = lower value 0.988 | S. cerevisiae deletion strains, locus YPR163C, strain tif3, stronger effect = lower value 0.996 | S. cerevisiae deletion strains, locus YPR167C, strain met16, stronger effect = lower value 0.989 | S. cerevisiae deletion strains, strain wtn01, stronger effect = lower value 0.945 | S. cerevisiae strains, strain wild type, stronger effect = lower value 1.02

— PubChem BioAssay AID1159580 (chemical genetic matrix, 2015)
